Measurements as given in PubChem BioAssay (NCATS).
Results filed as inconclusive are left out. The source made the active and inactive calls. Calls follow the shape of the dose curve; as a rule, active = well fitted cell-killing curve with a large enough effect; inconclusive = small, poorly fitted or top-dose-only effect, or effect the other way; inactive = no such curve, though single readings can be large or run the other way.

assay: Quantitative High-Throughput drug screen in 47 multiple myeloma cell lines against the NCATS MIPE library collection: PE2_PLB cell viability assay (AID 1919869); details: PE2_PLB myeloma cells viability, ATP luminescence, 48 h; series mostly up to 45.8 µM; viability (% of control): at the top concentration; also: nearly all actives have a fitted effect of over 35% in size
From the text: PI: Beverly A. Mock Ph.D.
Laboratory of Cancer Biology and Genetics,
Center for Cancer Research, National Cancer Institute,
National Institute of Health, Bethesda, Maryland
Drug resistance and disease progression are common in multiple myeloma (MM) patients, underscoring the need for new therapeutic combinations. […] We hypothesized that effective combinations would reduce MYC expression and enhance p16 activity. […] These preclinical data identify potentially useful drug combinations for evaluation in drug-resistant MM and reveal potential mechanisms of combined drug sensitivity.
Described herein is the primary MIPE qHTS used to cherrypick compounds. Validated compounds were then further tested for potential synergistic activiy.
[1] Peat TJ, Gaikwad SM, Dubois W, Gyabaah-Kessie N, Zhang S, Gorjifard S, Phyo Z, Andres M, Hughitt VK, Simpson RM, Miller MA, Girvin AT, Taylor A, Williams D, D'Antonio N, Zhang Y, Rajagopalan A, Flietner E, Wilson K, Zhang X, Shinn P, Klumpp-Thomas C, McKnight C, Itkin Z, Chen L, Kazandijian D, Zhang J, Michalowski AM, Simmons JK, Keats J, Thomas CJ, Mock BA. Drug combinations identified by high-throughput screening promote cell cycle transition and upregulate Smad pathways in myeloma. Cancer Lett. 2023 Aug 1;568:216284. doi: 10.1016/j.canlet.2023.216284. Epub 2023 Jun 24. PMID: 37356470; PMCID: PMC10408729.
SEQUENCE No. (e.g., 1, 2, 3, etc.); […] (e.g., Cells, Incubation, Reagent, etc.); VALUE and DESCRIPTION.
1; Cells; 5 uL; white, solid bottom 1536-well Greiner assay plate.
2; Compounds; 23 nL; Kalypsis pin tool (Wako USA) equipped with a 1536-well pin head to transfer to the assay plates.
3; Incubation; 48 hours; 37C incubation.
4; Reagent;5uL; CellTiter Glo (Promega).
5; Detector; 425V; Luminescence; Viewlux PerkinElmer.
NOTES (numbers refer to Sequence numbers above)
1. The cell-based screening methods employed in this study were like those previously published. Briefly, the corresponding myeloma cell lines were screened in 1,536-well plates with 500 cells, 5-uL per well for inhibition of cell viability (assessed by measuring ATP levels with CellTiterGlo).
2. NCATS MIPE 4.0 library of approved and investigational drugs were added using the Kalypsis pin tool. Wells treated with DMSO only for 100% viability and media only for 0% viability were used as controls.
3. The assay plates were covered and incubated for 48 hours in a 37C, 5% CO2 incubator with controlled humidity.
4. After 48 hours, CellTilter-GloTM luminescent substrate mix (Promega) reagent was added to the assay plate and plates we incubated for 5 min at room temperature.
5. Signal was measured as median relative luminescence units on a ViewLux (PerkinElmer) multiplate reader.
[1] Heske CM, Davis MI, Baumgart JT, Wilson K, Gormally MV, Chen L, Zhang X, Ceribelli M, Duveau DY, Guha R, Ferrer M, Arnaldez FI, Ji J, Tran HL, Zhang Y, Mendoza A, Helman LJ, Thomas CJ. Matrix Screen Identifies Synergistic Combination of PARP Inhibitors and Nicotinamide Phosphoribosyltransferase (NAMPT) Inhibitors in Ewing Sarcoma. Clin Cancer Res. 2017 Dec 1;23(23):7301-7311. doi: 10.1158/1078-0432.CCR-17-1121. Epub 2017 Sep 12. PMID: 28899971; PMCID: PMC6636827.
Potency is read from the fitted curve at half-maximal effect.

Row | Compound | viability (% of control) | Potency
1 | CCN(CC)CCCC(C)Nc1ccnc2cc(Cl)ccc12 (stereo not given) | 107% (inactive) | 
2 | CN1CCN(CCCN2c3ccccc3Sc3ccc(C(F)(F)F)cc32)CC1 |  | 9.35 µM (active)
3 | COc1ccc(CC2=NN3C([C@@H](CCc4ccccc4)[C@@H](C)O)=NC(C)C3C(=O)N2)cc1OC (stereo not given in full) | 125% (inactive) | 
4 | C[C@H](NC(=O)Cc1cc(F)cc(F)c1)C(=O)N[C@@H]1C(=O)N(C)c2ccccc2-c2ccccc21 |  | 5.9 µM (active)
5 | O=C(C=Cc1ccc(/C=C/C(=O)Nc2ccc(C3=NCCN3)cc2)cc1)Nc1ccc(C2=NCCN2)cc1 | 109% (inactive) | 
6 | O=c1[nH]cnc2[nH]ncc12 |  | 18.7 µM (active)
7 | Clc1cccc(Cl)c1NC1=NCCN1 | 115% (inactive) | 
8 | Cc1cc([C@@H](C)Nc2ccccc2C(=O)O)c2nc(N3CCOCC3)cc(=O)n2c1 |  | 9.59 µM (active)
9 | CS(=O)(=O)Oc1ccc2c(NC(N)=O)c(C(=O)c3ccc(Cl)cc3Cl)oc2c1 |  | 23.5 µM (active)
10 | Nc1nc2ccc(OC(F)(F)F)cc2s1 | 107% (inactive) | 
11 | CC[C@@H](C)[C@H](NC(=O)[C@H](CC1CCCCC1)NC(=O)c1ccno1)C(=O)N1CCC2(CCc3ccccc32)CC1 | 78% (inactive) | 
12 | COc1ccc(-c2oc3cc(OC)ccc3c2C(=O)c2ccc(C#N)cc2)cc1 | 104% (inactive) | 
13 | Cn1c(=O)c(F)c(Nc2ccc(I)cc2F)c2c(=O)n(C[C@@H](O)CO)cnc21 |  | 9.35 µM (active)
14 | O=C(O)COCCN1CCN(C(c2ccccc2)c2ccc(Cl)cc2)CC1 (stereo not given) | 119% (inactive) | 
15 | Cc1[nH]c(=O)c(C#N)cc1-c1ccc2nccn2c1 | 100% (inactive) | 
16 | CCOc1ccc(Cc2cc([C@@H]3O[C@H](CO)[C@@H](O)[C@H](O)[C@@H]3O)ccc2Cl)cc1 | 109% (inactive) | 
17 | COCCNCCCn1c(C(=O)CF)c(-c2ccc(C)cc2)c2c(N)ncnc21 |  | 14.8 µM (active)
18 | CC(c1cc2ccccc2s1)N(O)C(N)=O (stereo not given) | 104% (inactive) | 
19 | COc1ccc(COc2cc3oc(=O)c4cc(C(C)O)ccc4c3cc2OC)cc1 (stereo not given) |  | 14.8 µM (active)
20 | OC(CCN1CCCCC1)(c1ccccc1)C1CC2C=CC1C2 (stereo not given) | 124% (inactive) | 

Row | Compound | viability (% of control) | Potency
21 | O=C1[C@H](Cc2ccc(O)cc2)N2C(=O)CCN(C(=O)NCc3ccccc3)[C@H]2CN1Cc1cccc2ccccc12 |  | 4.69 µM (active)
22 | CC(=O)NC(C)c1ccc(Oc2ccc(OC(C)C)cc2)cc1 (stereo not given) |  | 16.6 µM (active)
23 | Cn1cnc([N+](=O)[O-])c1Sc1ncnc2nc[nH]c12 |  | 14.8 µM (active)
24 | CCc1ccc(CCOc2ccc(CC3SC(=O)NC3=O)cc2)nc1 (stereo not given) | 105% (inactive) | 
25 | CC1(C)Cc2c(-c3ccccc3)c(-c3ccc(Cl)cc3)c(CC(=O)O)n2C1 |  | 20.9 µM (active)
26 | COc1nc(-c2ccc3c(c2)OCO3)n(-c2ccc(NC(=O)CSc3ccccc3)cc2)n1 | 109% (inactive) | 
27 | Cc1cn[nH]c1 |  | 4.69 µM (active)
28 | COc1ccc([C@@H]2CC(=O)c3c(O)cc(O[C@@H]4O[C@H](CO[C@@H]5O[C@@H](C)[C@H](O)[C@@H](O)[C@@H]5O)[C@@H](O)[C@H](O)[C@@H]4O)cc3O2)cc1O | 102% (inactive) | 
29 | CC(C[N+](C)(C)C)OC(N)=O (stereo not given) | 104% (inactive) | 
30 | COc1ccc2nc(S(=O)Cc3ncc(C)c(OC)c3C)[nH]c2c1 (stereo not given) | 91.2% (inactive) | 
31 | Cc1c(CCOc2ccc(C(=O)O)cc2)c2cc(Cl)ccc2n1C(c1ccccc1)c1ccccc1 | 98.7% (inactive) | 
32 | O=C(O)[C@@H](c1ccc(OCc2ccc3ccccc3n2)cc1)C1CCCC1 | 85.9% (inactive) | 
33 | CCCS(=O)(=O)Nc1ccc(F)c(C(=O)c2c[nH]c3ncc(-c4ccc(Cl)cc4)cc23)c1F |  | 11.8 µM (active)
34 | CCOc1ccn(-c2ccc(F)cc2)c(=O)c1C(=O)Nc1ccc(Oc2ccnc(N)c2Cl)c(F)c1 |  | 13.2 µM (active)
35 | COc1cccc2cc(-c3nc(C4CCC(C(=O)O)CC4)n4ncnc(N)c34)[nH]c12 (stereo not given) |  | 0.372 µM (active)
36 | CCOc1cc(N2CCC(O)CC2)ccc1Nc1ncc2c(n1)N(C)c1ccccc1C(=O)N2C |  | 3.72 µM (active)
37 | CN(C)c1ccc(C2Nc3ccc4ccccc4c3C3=C2C(=O)CC(C)(C)C3)cc1Br (stereo not given) |  | 5.26 µM (active)
38 | Nc1ccc(S(=O)(=O)Nc2ccnn2-c2ccccc2)cc1 | 110% (inactive) | 
39 | CNCc1ccc(-c2[nH]c3cc(F)cc4c3c2CCNC4=O)cc1 | 109% (inactive) | 
40 | Nc1nc2[nH]cc(CCc3ccc(C(=O)N[C@@H](CCC(=O)O)C(=O)O)cc3)c2c(=O)[nH]1 | 112% (inactive) | 
